These results are taken from PubChem BioAssay AID504832 (National Center for Advancing Translational Sciences (NCATS), 2011).

Hit rate of the full screen: of about 310,000 compounds, about 18,000 (5.8%) were called active. Another 22% or so got no clear call; they are omitted. The call rests on the fitted dose curve; in most records, active means well fitted inhibition curve with a large enough effect; inconclusive means small, poorly fitted or top-dose-only effect, or another doubt; inactive means no such curve, though single readings can be large or run the other way. Shown is part of a subset that was picked to be rich in actives. A call without a number means that no potency is given here.
Potency means the concentration at half of the fitted maximal effect.

The assay in a line: Primary qHTS for delayed death inhibitors of the malarial parasite plastid, 48 hour incubation. The following applies: P. falciparum luciferase growth in erythrocytes; series mostly up to 28.7 µM. An outline of the steps: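 Growth was read as firefly luciferase luminescence after a 48 h, 37 C, 5% CO2 exposure of compounds to reporter-bearing P. falciparum cultures (0.1% parasitemia, 2% hematocrit final) in Albumax-supplemented RPMI 1640.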
(In qHTS, concentration-response curves come from the screen itself.)
As to `CCN(CC)CCCNC(=O)c1c(O)c2cc(F)cc3c2n(c1=O)C(C)CC3` (stereo not drawn), the Potency result is “inactive”. The result for `CNS(=O)(=O)c1ccc(C(=O)NCC(=O)NCCc2ccc3c(c2)OCCO3)cc1` reads “inactive”; that for `COc1ccc(C(=O)Nc2ccc(C3(C#N)CCCC3)cc2)cc1OC`, “inactive”. The result for `CCC(C)c1ccccc1N1CC(C(=O)N2CCN(S(=O)(=O)c3ccc(F)cc3)CC2)CC1=O` (stereo not drawn) reads 10.4 µM (active); that for `Cc1cc2c(=O)n(CC(=O)NCC(=O)Nc3ccc(C(C)C)cc3)cnc2s1`, “inactive”; that for `CN(C(=O)COC(=O)c1cc(-c2ccco2)nc2ccccc12)C1CCS(=O)(=O)C1` (stereo not drawn), “inactive”. Regarding `COc1ccc(OC)c(NC(=O)CSc2nc3cccnc3n2C)c1`, the Potency entry was “inactive”.

With `CC(C)c1ccc(OCC(O)CN2CCN(c3ccccn3)CC2)cc1` (stereo not drawn), the Potency result is “inactive”.

Take `CC(OC(=O)/C=C/c1ccccc1)C(=O)Nc1ccc(C(N)=O)cc1` (stereo not drawn): the Potency result is “inactive”. As for `COc1ccccc1C(=O)Nc1cccc(C(=O)N2CCOCC2)c1`, the entry is “inactive”; as for `CC(C)c1ccc(NC(=O)Cn2ncc3ccccc32)cc1`, “inactive”; as for `CCCc1c(C(=O)O)cnn1-c1ccc(Cl)cc1`, “inactive”. Regarding `Cc1ccc(S(=O)(=O)N2CC(C)N(S(C)(=O)=O)C2)cc1` (stereo not drawn), the Potency result was “inactive”. As to `COc1cc(C(C(=O)NC2CCCC2)N(C(=O)c2ccco2)c2ccccc2C(C)=O)cc(OC)c1OC` (stereo not drawn), the Potency result is “inactive”. As for `CC1CC(C)CN(C(=O)COC(=O)c2ccc3ncsc3c2)C1` (stereo not drawn), the entry is “inactive”; as for `O=C(CCl)NNc1nc(-c2ccccc2)c2cc(Cl)ccc2n1`, “inactive”. As to `CC(C)n1ncc2c(C(=O)Nc3ccc(CC#N)cc3)cc(C3CC3)nc21`, the Potency is 14.7 µM (active). The result for `CC(OC(=O)c1ccc(-n2cnnn2)cc1)C(=O)NCc1ccccc1` (stereo not drawn) reads “inactive”. As for `Cn1c(-c2ccc(F)cc2)cnc1SCC(=O)NCc1ccco1`, the entry is “inactive”. As for `COc1ccc(/C=C/C(=O)c2cc(Br)ccc(=O)c2O)cc1`, the figure is 13.1 µM (active); as for `COc1ccc(/C=N/OCc2ccccc2C#N)c(OC)c1`, “inactive”.

Turning to `O=S(=O)(/C=C/c1ccccc1)N1CCNCC1`, the Potency result is “inactive”.

Take `Cn1c(=O)c2c(ncn2CCc2ccccc2)n(C)c1=O`: the Potency entry was “inactive”. Take `CC(O)COc1ccccc1` (stereo not drawn): the Potency entry is “inactive”. As for `COc1cc2ccccc2cc1C(=O)Nc1ccc(NC(=O)c2cccs2)cc1`, the figure is 11.7 µM (active); as for `CCOc1ccccc1OCCCNCc1ccccc1`, “inactive”; as for `COc1ccc(CCc2nc(-c3cccs3)no2)cc1`, “inactive”. As for `N#Cc1cccc(OC(=O)c2ccc3c(=O)n4c(nc3c2)CCC4)c1`, the entry is “inactive”; as for `Cc1ccc2nnn(Cc3cccc(C(C)(C)C)c3O)c2c1`, 11.7 µM (active); as for `CCCCn1c(N)c(N(CC)C(=O)c2ccccc2C(F)(F)F)c(=O)[nH]c1=O`, “inactive”. As for `Cc1cc(Br)ccc1NC(=O)CN(C)C(=O)CN1C(=O)NC2(CCCC2)C1=O`, the entry is “inactive”. Take `Cc1ccc(OCCC(=O)OCC(=O)N2c3ccccc3NC(=O)C2(C)C)cc1`: the Potency entry is “inactive”. The result for `CCOC(=O)c1nnn2c1nc(N1CCN(c3ccccc3)CC1)c1ccccc12` reads 5.22 µM (active); that for `O=C(NCCS(=O)(=O)N1CCN(c2ccc(F)cc2)CC1)c1ccc2c(c1)OCO2`, “inactive”. The result for `O=C(NCc1ccc2c(c1)OCO2)C(=O)NCC1OCCN1S(=O)(=O)c1ccc(F)cc1` (stereo not drawn) reads “inactive”; that for `CCOCC(=O)Nc1sc2c(c1C(=O)OCC)CCCC2`, “inactive”.

With `COc1cc2c(cc1OC)CN(C(=O)c1ccc(S(=O)(=O)N3CCCCCC3)cc1)CC2`, the Potency was 6.57 µM (active). Take `O=[N+]([O-])c1ccc(Oc2ccc(F)cc2Br)c2ccncc12`: the Potency is 14.7 µM (active).

`CCOC(=O)c1c(CN(C)C)n(-c2ccccc2)c2cc(Br)c(O)cc12`: the Potency was 1.17 µM (active).

As for `O=C(NCc1ccc2c(c1)OCO2)c1cc(F)c(F)cc1Cl`, the Potency entry was “inactive”. In the case of `CC1=NN(/C(=N\c2nnc(C)s2)Nc2ccccc2)[C@H](c2ccc(C)cc2)S1`, the Potency was 8.28 µM (active).

On to `CN(c1ccccc1)S(=O)(=O)c1cccc(NC(=O)Cc2c(F)cccc2Cl)c1`, for which the Potency result was “inactive”. As for `Cc1c(NC(=O)CSCc2ccccc2)cccc1C(=O)O`, the Potency entry was “inactive”. The result for `CC1CCN(C(=O)CCNC(=O)c2ccccc2)CC1` reads “inactive”; that for `Nc1ccccc1Sc1ccc(C(F)(F)F)cc1[N+](=O)[O-]`, “inactive”; that for `Cc1ccc(N(Cc2ccc(C(=O)Nc3ccccc3C(=O)NCc3ccco3)cc2)S(C)(=O)=O)cc1C`, 3.7 µM (active).

With `O=C(CSc1nc2nccnc2c(=O)n1Cc1cccs1)Nc1ccccc1F`, the Potency was 10.4 µM (active). As for `O=C(CN(C(=O)c1csnn1)c1cccc(Cl)c1)NC1CCCC1`, the entry is “inactive”.

For `Cc1ccc(NS(=O)(=O)c2ccc(F)cc2)nc1`, the Potency entry was “inactive”. The result for `O=C(c1cc(COc2cccc(C(F)(F)F)c2)on1)N1CCSCC1` reads “inactive”; that for `COc1cccc(N2CC(C(=O)Nc3c(C)cccc3C)CC2=O)c1` (stereo not drawn), “inactive”; that for `COC(=O)c1ccc2ccccc2c1OC1OC(CO)C(O)C(O)C1NC(C)=O` (stereo not drawn), “inactive”. The result for `Cc1cc(=O)n2nc(N3CCCC(C(=O)NCc4ccc(Cl)cc4)C3)sc2n1` (stereo not drawn) reads “inactive”; that for `CC#CC[N+](C)(C)CCCCCC`, 10.4 µM (active).

For the molecule `COc1cccc(CNC(=O)c2cccnc2Sc2ccc(Cl)cc2)c1`, the Potency entry is “inactive”.

As for `O=C(NCCCO)c1cc2c([nH]c3ccccc32)c(-c2ccc(F)cc2)n1`, the Potency is 9.28 µM (active). The result for `CC1CCN(S(=O)(=O)c2ccc3c(ccn3CC(=O)O)c2)CC1` reads “inactive”; that for `COC(=O)c1ccc(NC(=O)CSc2nncn2-c2cccnc2)cc1`, “inactive”.

Turning to `COc1ccc(CC(=O)Nc2ccc3c(c2)CCC3)cc1S(=O)(=O)N1CCOCC1`, the Potency result was “inactive”. As for `c1ccc2c(CSCc3nc4ccccc4[nH]3)cccc2c1`, the entry is “inactive”; as for `CCN(CC(=O)NCCc1ccccc1)S(=O)(=O)c1ccccc1`, “inactive”. The result for `COc1ccc(Br)cc1/C=N/n1c(C)nnc1C` reads “inactive”; that for `COc1ccc(N=Nc2c(-c3ccc(OC)cc3)[nH]oc2=O)cc1`, “inactive”. Take `CC1CC1C(=O)OCC(=O)Nc1cccc(F)c1` (stereo not drawn): the Potency entry is “inactive”.

On to `COc1ccc(C(c2nnnn2Cc2cccs2)N2CCN(c3ccccc3)CC2)cc1OC` (stereo not drawn), for which the Potency is 14.7 µM (active). As for `Cc1ccc(N2C(=O)C3N=NN(CC(=O)N4N=C(c5cccc6ccccc56)CC4c4ccccc4)C3C2=O)cc1` (stereo not drawn), the figure is 13.1 µM (active); as for `COc1ccccc1N(CC(=O)Nc1ccccc1C(=O)N1CCCC1)S(C)(=O)=O`, “inactive”; as for `CCCCCc1c(C)nc(N2CCN(Cc3ccc4c(c3)OCO4)CC2)[nH]c1=O`, “inactive”. The result for `Cc1ccc(S(=O)(=O)N2CCOCC2)cc1C(=O)NCc1ccc(F)cc1` reads “inactive”; that for `O=C(NCc1ccc(Cl)cc1)C1CCN(S(=O)(=O)c2cccs2)CC1`, “inactive”; that for `CC(Sc1nnc(-c2ccccc2F)n1C1CC1)C(N)=O` (stereo not drawn), “inactive”. As for `Cc1occc(=O)c1OCc1ccc(F)cc1`, the entry is “inactive”.

On to `Clc1nc(NC2CCCC2)nc(N2CCOCC2)n1`, for which the Potency result is “inactive”. As for `Cc1ccc(NC(=O)Cc2nnc(SCC(=O)Nc3nncs3)n2C)cc1`, the Potency entry was “inactive”.

Consider `Cc1c(C(=O)N2CCCC2)c(S(=O)(=O)NCC(C)c2ccccc2)c(C)n1C` (stereo not drawn), for which the Potency result is “inactive”.

`CCc1noc(C)c1C(=O)N1CCN(S(=O)(=O)c2cccc(C(F)(F)F)c2)CC1`: the Potency result is “inactive”. As for `Cc1onc(C(=O)NN)c1C(=O)N1CCN(C(c2ccccc2)c2ccccc2)CC1`, the figure is 5.86 µM (active); as for `COc1ccc(N2CCN(C(=O)Cn3cnc4sc(C)c(S(=O)(=O)N5CCOCC5)c4c3=O)CC2)cc1`, “inactive”; as for `CN(Cc1cccs1)C(=O)CN1C(=O)c2ccccc2S1(=O)=O`, “inactive”. The result for `CCC1CCC2(CC1)NC(=O)N(CC(=O)Nc1ccc(OC)cc1)C2=O` (stereo not drawn) reads “inactive”; that for `O=C(CN(CC1CCCO1)C(=O)CNS(=O)(=O)c1ccc(Cl)cc1)NCc1ccccc1` (stereo not drawn), “inactive”.

On to `CCN(C(=O)COC(=O)c1c(C)nn(-c2ccccc2)c1Cl)c1c(N)n(Cc2ccccc2)c(=O)[nH]c1=O`, for which the Potency is 10.4 µM (active).

Take `CCN(C(=O)COC(=O)c1sccc1C)c1c(N)n(Cc2ccccc2)c(=O)[nH]c1=O`: the Potency result was “inactive”. As for `CCN(C(=O)COC(=O)CCOc1cccc(C)c1)c1c(N)n(Cc2ccccc2)c(=O)[nH]c1=O`, the entry is “inactive”. The result for `Cc1ccccc1NC(=O)Cc1nc(COC(=O)c2cccnc2Cl)cs1` reads “inactive”; that for `O=C(CCNC(=O)c1ccc([N+](=O)[O-])cc1)NC1CCCCC1`, “inactive”. As for `CCOc1cc(C(=S)N2CCOCC2)ccc1OS(=O)(=O)c1ccc(Br)cc1`, the entry is “inactive”; as for `COc1cc(OC)c(C(=S)N2CCCC2)cc1OC`, “inactive”; as for `COC(=O)[C@@H](Cc1ccccc1)NC(=O)NCCc1ccccc1`, “inactive”. Regarding `Cc1ccc(NC(=O)CCCNC(=O)c2ccc(Cl)cc2)cc1S(=O)(=O)N1CCOCC1`, the Potency entry is “inactive”. As for `Cc1ccc(C(=O)Nc2ncccc2C)cc1S(=O)(=O)N1CCOCC1`, the entry is “inactive”; as for `O=C(NCCSCc1ccccc1)c1ccc(Cl)c(S(=O)(=O)N2CCOCC2)c1`, 10.4 µM (active).

For `Cc1ccccc1CSCCNC(=O)c1ccc(N(C)S(=O)(=O)c2ccccc2)cc1`, the Potency entry is “inactive”. The result for `O=C(NCc1cccnc1)c1cc(S(=O)(=O)N2CCOCC2)c(Cl)cc1Cl` reads “inactive”; that for `Cc1ccccc1CSCCNC(=O)c1ccc(Cl)c(S(=O)(=O)N2CCOCC2)c1`, 11.7 µM (active). `Cc1ccccc1N1CC(C(=O)Nc2ccc3c(c2)OCO3)CC1=O` (stereo not drawn): the Potency result was “inactive”. Take `Cc1ccc(Cl)c(OCC(=O)N2CCc3ccccc3C2)c1`: the Potency result was “inactive”. As for `CC(C)c1csc(CN2CCC(CO)(Cc3ccccc3)CC2)n1`, the entry is “inactive”; as for `OCC1(Cc2ccccc2C(F)(F)F)CCN(Cc2cccc3cnccc23)CC1`, 11.7 µM (active); as for `OCC1(Cc2ccccc2)CCN(Cc2cc3ccccc3o2)CC1`, “inactive”.

Consider `Cn1nc([N+](=O)[O-])nc1Sc1ccc(C(C)(C)C)cc1`, for which the Potency was 13.1 µM (active). As for `Cn1nc(C(C)(C)C)c([N+](=O)[O-])c1C(N)=O`, the entry is “inactive”; as for `CC(C)(C)NC(=O)Cn1cnc([N+](=O)[O-])n1`, “inactive”.
